Bioassay records as filed in PubChem BioAssay.
The full list was thinned out, with hits kept by preference.
IDE exosite FP: exo-site inhibitors of human insulin-degrading enzyme | P14735 | purified IDE, FL-6b probe fluorescence polarization; stronger effect = lower value | z-score at 20 µM | 17,000 compounds, 6.3% hits | AID 1259349;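 active = z-score of -3 or lower, meaning strong loss of probe binding signal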;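 also: His-tagged human IDE residues 42-1019 made in E. coli with 30 nM FL-6b probe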
A number is an active result; 0 = inactive.

SMILES	IDE exosite FP
CCCC#Cc1ccc([C@@H]2[C@H]3CN(S(=O)(=O)CC)CCCCN3[C@H]2CO)cc1	0
CC(C)(O)C#Cc1ccc([C@H]2[C@@H](CO)N3CCCCN(C(=O)c4cccnc4)C[C@@H]23)cc1	0
O=C1CN(S(=O)(=O)Cc2ccccc2)C[C@@H]2[C@H](c3ccc(C#Cc4ccccc4)cc3)[C@H](CO)N12	-3.5
O=C(C1CCCC1)N1CC(=O)N2[C@H](CO)[C@@H](c3ccc(-c4ccccc4F)cc3)[C@H]2C1	0
COc1ccccc1-c1ccc([C@@H]2[C@@H](C#N)N(C(=O)CN(C)C)[C@H]2CO)cc1	-12
COc1cccc(-c2ccc([C@@H]3[C@@H](CO)N4C(=O)CN(C(=O)c5ccncc5)C[C@@H]34)cc2)c1	0
COc1ccc(-c2ccc([C@H]3[C@H](C#N)N(C(=O)NC4CCCCC4)[C@H]3CO)cc2)cc1	0
C[C@H]1CN([C@@H](C)CO)C(=O)CCCn2cc(nn2)CO[C@H]1CN(C)C(=O)Nc1cccc2ccccc12	0
COc1cccc(C#Cc2ccc([C@@H]3[C@H](CO)N4C(=O)CN(C(=O)c5ccccc5)C[C@@H]34)cc2)c1	0
O=C(O)C[C@@H]1C=C[C@H](NC(=O)Nc2cc(F)ccc2F)[C@@H](CO)O1	0
OC[C@@H]1[C@H](c2ccc(-c3ccc(F)cc3)cc2)[C@@H]2CN(Cc3ccncc3)CCCCN12	0
COc1ccccc1-c1ccc([C@H]2[C@@H](CO)N3CCCCN(C(=O)c4cccnc4)C[C@H]23)cc1	-13
O=C(C[C@H]1CC[C@H]2[C@@H](COC[C@@H](O)CN2C(=O)Nc2ccccc2)O1)NCc1ccccc1F	0
CN(C)CC(=O)N1CC(=O)N2[C@H](CO)[C@@H](c3ccc(-c4ccc(C(=O)N(C)C)cc4)cc3)[C@H]2C1	0
COc1ccc(NC(=O)N2CC(=O)N3[C@@H](CO)[C@H](c4ccc(/C=C/c5ccccc5)cc4)[C@@H]3C2)cc1	0
CCS(=O)(=O)N1CCCCN2[C@@H](CO)[C@@H](c3ccc(C#Cc4ccccc4OC)cc3)[C@@H]2C1	-19.7
N#C[C@@H]1[C@H](c2ccccc2C2=CCCC2)[C@@H](CO)N1C(=O)C1CCCC1	0
CC(C)C#Cc1ccc([C@@H]2[C@H](CO)N3CCCCN(C(=O)NC(C)C)C[C@@H]23)cc1	0
O=C(CN1CCOCC1)N1CCCCN2[C@H](CO)[C@H](c3ccc(Br)cc3)[C@@H]2C1	0
CN(C)CC(=O)N1CC(=O)N2[C@H](CO)[C@@H](c3ccc(/C=C/c4ccccc4)cc3)[C@H]2C1	-5.6
C[C@@H](NC(=O)C[C@@H]1C=C[C@H](NS(=O)(=O)c2cccc(F)c2)[C@H](CO)O1)c1ccccc1	0
COc1ccc(-c2ccc(C3[C@H]4CNC[C@@H]3N4Cc3ccc4c(c3)OCO4)cc2)cc1 (stereo not given in full)	0
CCCNC(=O)N1C[C@@H]2N[C@H](C1)C2c1ccc(-c2cccc(F)c2)cc1 (stereo not given in full)	0
CN(C)CC(=O)N1CCCCN2[C@H](CO)[C@H](c3ccc(/C=C/c4ccccc4)cc3)[C@H]2C1	-11
O=C(CN1CCOCC1)N1CCCCN2[C@@H](CO)[C@H](c3ccc(C#Cc4ccccc4)cc3)[C@@H]2C1	-7.1
SMILES	IDE exosite FP
COCC#Cc1ccc([C@H]2[C@H](CO)N3C(=O)CN(C(=O)C4CCC4)C[C@@H]23)cc1	0
CCS(=O)(=O)N1CC2(CN(C(=O)c3ccc(F)cc3)[C@H](CO)c3[nH]c4cc(OC)ccc4c32)C1	0
COc1ccccc1-c1cnc2c(c1)C(=O)N([C@H](C)CO)C[C@@H](C)[C@H](CN(C)C(=O)CC1CC1)O2	0
O=C(c1ccncc1)N1CC(=O)N2[C@@H](CO)[C@H](c3ccc(-c4cccnc4)cc3)[C@@H]2C1	0
O=C(c1ccccc1F)N1CC(=O)N2[C@H](CO)[C@H](c3ccc(C#Cc4ccccc4)cc3)[C@H]2C1	0
CCC(=O)N1CCCCN2[C@H](CO)[C@@H](c3ccc(/C=C/c4ccccc4)cc3)[C@@H]2C1	-4.5
CCC(=O)N1CC2(CN(Cc3ccc(F)cc3)C2)c2c(n(C)c3cc(OC)ccc23)[C@@H]1CO	0
O=C(Nc1cccc(F)c1)N1CC(=O)N2[C@H](CO)[C@@H](c3ccc(Br)cc3)[C@H]2C1	0
Cc1noc(C)c1S(=O)(=O)N(C)C[C@H]1OCc2ccccc2-c2c(n(C)c3ccccc23)C(=O)N([C@@H](C)CO)C[C@H]1C	0
O=C(N[C@@H]1CC[C@@H](CC(=O)N2CCOCC2)O[C@H]1CO)c1cccc(F)c1	0
Cc1noc(C)c1S(=O)(=O)Nc1ccc2c(c1)C(=O)N([C@H](C)CO)C[C@@H](C)[C@H](CN(C)C(=O)Nc1cccc3ccccc13)OCCCC[C@@H](C)O2	0
COc1ccccc1-c1ccc([C@H]2[C@@H](CO)N3CCCCN(C(=O)c4ccncc4)C[C@@H]23)cc1	0
